Compounds with a hit are over-represented: about 1.9% of the library has one in this group of screens.
dFosB act = enhances mouse delta FosB homodimer DNA binding | purified delta FosB, TAMRA-CDK5 oligo fluorescence polarization; percent of positive-control signal above neutral wells | activation, % at 25 µM | 340,000 tested, 0.99% active;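 active = mean activation above about 17%, with every replicate also reaching it, limit read from the data, passing the limit was not always enough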
Target sequence (P13346 whole entry, looked up): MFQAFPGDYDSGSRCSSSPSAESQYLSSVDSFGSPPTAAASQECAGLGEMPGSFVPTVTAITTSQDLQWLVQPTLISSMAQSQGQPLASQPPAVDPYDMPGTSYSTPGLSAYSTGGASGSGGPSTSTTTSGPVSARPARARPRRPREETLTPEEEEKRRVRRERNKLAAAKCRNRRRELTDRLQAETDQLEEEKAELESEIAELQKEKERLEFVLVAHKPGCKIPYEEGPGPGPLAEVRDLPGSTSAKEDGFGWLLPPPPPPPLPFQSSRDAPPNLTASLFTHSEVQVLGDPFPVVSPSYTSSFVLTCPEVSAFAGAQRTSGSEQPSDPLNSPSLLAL
HMGR II inh = E. faecalis class II HMG-CoA reductase inhibition; purified E. faecalis HMGR, NADPH absorbance 340 nm kinetic; inhibition, % at 10 µM; 190,000 tested, 0.41% active;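 active = inhibition above a set limit, the median over all tested compounds plus 3 SD, cut at about 9.5% in these data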;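 note: enzyme runs in reverse so mevalonate oxidation gives rising NADPH absorbance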
p47phox inh = p47phox (human) inhibition | P14598 | p47phox/p22phox peptide binding, fluorescence polarization, 2 h | inhibition, % at 24.7 µM | 220,000 tested, 0.53% active | AID 1274;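 active = inhibition above about 30%, limit read from the data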
Target sequence (P14598 whole entry, looked up): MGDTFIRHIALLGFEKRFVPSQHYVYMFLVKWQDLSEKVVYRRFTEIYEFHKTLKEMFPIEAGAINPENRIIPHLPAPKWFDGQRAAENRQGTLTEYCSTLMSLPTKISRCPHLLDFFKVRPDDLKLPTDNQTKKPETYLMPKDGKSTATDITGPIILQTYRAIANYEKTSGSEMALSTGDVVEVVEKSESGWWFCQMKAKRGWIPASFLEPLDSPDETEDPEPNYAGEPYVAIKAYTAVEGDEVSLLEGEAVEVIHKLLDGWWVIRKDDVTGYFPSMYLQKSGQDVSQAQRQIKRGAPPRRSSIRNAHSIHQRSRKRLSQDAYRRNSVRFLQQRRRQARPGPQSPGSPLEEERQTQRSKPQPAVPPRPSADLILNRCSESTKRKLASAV
14-3-3 Bad PPI = disrupts binding of bovine 14-3-3 zeta to phospho-Bad peptide; TR-FRET 14-3-3zeta/Dy647-pBad peptide displacement, 1 h; AID 781; 220,000 tested, 0.71% active; inhibition, % at 21.7 µM;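 active = inhibition above about 70%, limit read from the data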
Of the large screens only hits and unclear results are named; the others gave an inactive call; ! = a repeat was not active; [ ] = another dose, or the depositor's remark.

C[C@@H]1CN([C@@H](C)CO)C(=O)c2cc(N(C)C)ccc2O[C@@H]1CN(C)Cc1ccncc1	none (no result: HMGR II inh, p47phox inh, 14-3-3 Bad PPI)
CN(CC(=O)Nc1cccc(F)c1)CC(=O)Nc1cccc(S(N)(=O)=O)c1	none (no result: HMGR II inh)
Cc1ccc(/C=N/NC(=O)CSc2nc3ccccc3n2Cc2ccc(Cl)cc2)o1	none
O=C(c1cc(-c2ccc(Cl)c(Cl)c2)on1)N1CCCC1	none (no result: dFosB act)
COC(=O)c1ccccc1NC(=O)c1ccc(COc2ccc(C)c(C)c2)o1	none
Cc1cncn1CCc1nc2c3ccccc3nc(SCC(=O)Nc3cccc(Cl)c3)n2n1	p47phox inh 50
Clc1ccc2c(N/N=C/c3ccccc3Br)ccnc2c1	dFosB act 46
O=C1CSC(=S)N1/N=C/c1ccc(O)c(O)c1O	14-3-3 Bad PPI 96 (no result: HMGR II inh)
C/C(CC(=O)NC1CCCC1)=N\NC(=O)C1CCCCC1	14-3-3 Bad PPI 97
Cc1c2cc(O)c(=O)cc-2oc2cc(O)c(O)cc12	14-3-3 Bad PPI 93
Cc1cccc(OCc2nnc(SCc3nc4ccccc4c(=O)[nH]3)o2)c1	dFosB act 45
C/C(=N/NS(=O)(=O)c1ccc(Cl)cc1)c1cccc(NC(=O)c2ccc(Cl)cc2Cl)c1	p47phox inh 31
COc1ccc(CC(=O)OCc2cc(=O)n3cc(Br)ccc3n2)cc1OC	HMGR II inh 17
COc1cccc(/C=N/NC(=O)c2cc3cc([N+](=O)[O-])ccc3s2)c1O	dFosB act 41
CCOC(=O)C1CCCN(c2ncnc3c2oc2ccccc23)C1 (stereo not drawn)	14-3-3 Bad PPI 83
S=C1NC2(CCCCC2)NN1c1ccccc1	none
CC(=O)OC[C@H]1O[C@@H](O/N=C(\C)CCN2CCCCc3nc(C)c(C)cc32)[C@H](OC(C)=O)[C@@H](OC(C)=O)[C@@H]1OC(C)=O	none (no result: dFosB act)
O=C(NCCC1=CCCCC1)c1cccc2c1C(=O)N(C1CCCCC1)C2	none
CCOc1ccc(C(=O)Nc2ccc(N3CCCC3)cc2)cc1	dFosB act 22, 14-3-3 Bad PPI 85[fluorescence artefact?]
COC(=O)C(C(=O)OC)c1ccccc1[N+](=O)[O-]	none
CN(C)c1ccc(C(=O)OCC(=O)Nc2ccc(S(N)(=O)=O)cc2)cc1	dFosB act 82
CCOc1ccc(NC(=O)CN2CCN(c3ccc(F)cc3)CC2)cc1	none (no result: HMGR II inh, p47phox inh, 14-3-3 Bad PPI)
COc1cc(NS(=O)(=O)c2ccc(NC(=S)NC(=O)CC(C)C)cc2)nc(OC)n1	HMGR II inh 13
CS(=O)(=O)N1CCN(c2ccc([N+](=O)[O-])c(NCc3ccc(Cl)cc3)c2)CC1	14-3-3 Bad PPI 71
Cc1cc(CCC(=O)O)c(C)cc1CCC(=O)O	14-3-3 Bad PPI 83
COc1cccc(/C=c2/s/c(=C(\C#N)C(=O)N3CCOCC3)n(-c3ccccc3)c2=O)c1	14-3-3 Bad PPI 76[fluorescence artefact?]
CCc1[nH]c(=O)[nH]c1C(C)S(=O)(=O)c1ccc(C)cc1 (stereo not drawn)	none
COc1cc(S(=O)(=O)Nc2ccccc2C)ccc1NC(=O)c1ccncc1	HMGR II inh 15.5
N=c1n(Cc2ccccc2)c2ccccc2n1CC(O)COc1ccc(Cl)cc1Cl (stereo not drawn)	dFosB act 30, p47phox inh 48
Cc1ccc(NS(=O)(=O)c2ccc3c(c2)NC(=O)C(C)C(=O)N3)cc1C (stereo not drawn)	none (no result: HMGR II inh, p47phox inh, 14-3-3 Bad PPI)
O=C(COC(=O)CCC(=O)c1cccs1)NCc1cccs1	none (no result: HMGR II inh)
COc1cc(C(=O)NCc2ccc(-c3nc4ccccc4s3)cc2)cc(OC)c1OC	none
CCOCCCNC(=O)CN1CCN(c2ccc(F)cc2)CC1	14-3-3 Bad PPI 74
O=C(c1cccnc1)N1c2ccccc2Sc2ccccc21	HMGR II inh 12
CC(C)CC(=O)Nc1ccc(C(=O)Cn2nc(C(=O)O)c3ccccc3c2=O)cc1	none
O=C(CCCC(=O)N(CC(=O)NC1CCCC1)Cc1ccc(F)cc1)Nc1ccccn1	none
Cc1ccc(-c2nnc(-n3ncc(C#N)c3N)c3ccccc23)cc1C	p47phox inh 42
Cc1cccc(Nc2nc3c(S(=O)(=O)c4ccccc4)nnn3c3ccccc23)c1	none
COc1ccc(S(=O)(=O)N2CC=C(C(=O)NC3CCCC3)CC2)cc1	none (no result: HMGR II inh, p47phox inh, 14-3-3 Bad PPI)
N#Cc1c(NCCN)nc(NCc2ccccc2)c2c1CCN(Cc1ccccc1)C2	dFosB act 24 (no result: HMGR II inh, p47phox inh, 14-3-3 Bad PPI)
O=C(Cn1c2ccccc2c(=O)c2ccccc21)N/N=C/c1cc([N+](=O)[O-])ccc1N1CCCCCC1	none (no result: 14-3-3 Bad PPI)
Cc1ccc(-c2ccc(/C=C3\SC(N4CCOCC4)=NC3=O)o2)cc1	HMGR II inh 12
CN(C)CCNC(=O)/C(=C/c1ccc(-c2ccc(Cl)cc2)o1)NC(=O)c1ccccc1	dFosB act 20
CCOc1ccc(Nc2cc(C)nc3c(C)cccc23)cc1	none (no result: HMGR II inh, p47phox inh, 14-3-3 Bad PPI)
C#CCOCCOCCOCCNc1nc(N2CCN(C(=O)[C@H](CCCCN)n3cc(CCCC)nn3)CC2)nc(N2CCN(C(=O)[C@H](Cc3ccc(O)cc3)n3cc(CCO)nn3)CC2)n1	p47phox inh 63
N#Cc1c(NCCN)nc(-c2ccccc2)c2c1CCCC2	p47phox inh 42
C[n+]1c2cc(N)ccc2cc2ccc(N)cc21	dFosB act 33! (no result: HMGR II inh, p47phox inh, 14-3-3 Bad PPI)
Oc1ccc(Cl)cc1Nc1nc(NCC2CCCO2)c2ccccc2n1 (stereo not drawn)	dFosB act 44 (no result: HMGR II inh, p47phox inh, 14-3-3 Bad PPI)
CCCc1nc2sc3c(c2c(=O)n1NC(=O)c1ccco1)CC(C)(C)OC3	none
CCn1cc(S(=O)(=O)Nc2cc(F)ccc2C)cn1	14-3-3 Bad PPI 92
COc1ccc(S(=O)(=O)Nc2ccccc2C(=O)N2CCOCC2)cc1F	none (no result: HMGR II inh, p47phox inh, 14-3-3 Bad PPI)
COc1cccc(-c2ccc3ncnc(NCc4cccnc4)c3c2)c1	none (no result: HMGR II inh, p47phox inh, 14-3-3 Bad PPI)
Cc1ccc(-n2nnnc2SCC(=O)NC(=O)Nc2ccc3c(c2)OCCO3)cc1	dFosB act inconclusive
C[C@@H](NC(=O)Cn1cnc2c(OCc3ccccc3)ncnc21)c1cccc2ccccc12	dFosB act 26 (no result: HMGR II inh, p47phox inh, 14-3-3 Bad PPI)
CC(OC(=O)c1ncc(Cl)c(Cl)c1Cl)C(=O)NC1CCCCC1C (stereo not drawn)	none (no result: HMGR II inh, p47phox inh, 14-3-3 Bad PPI)
Cc1cc2oc(C(=O)N(Cc3ccccc3)C3CCS(=O)(=O)C3)cc(=O)c2cc1Cl (stereo not drawn)	14-3-3 Bad PPI 88[fluorescence artefact?]
Cc1ccc(S(=O)(=O)NN2C(=O)c3ccccc3NC2c2ccccc2)cc1 (stereo not drawn)	none
COc1ccc(CN2CCOCC2)cc1	14-3-3 Bad PPI 74
COc1cc(S(=O)(=O)Nc2ccc3cn[nH]c3c2)ccc1Cl	HMGR II inh 12.0
Cn1c(=O)[nH]c(=O)c2c1nc(CN1CCN(c3cccc(Cl)c3)CC1)n2CCN1CCOCC1	none
COc1ccc(NC(=O)CC2C(=O)N(Cc3ccccc3)C(=S)N2CCN2CCOCC2)cc1 (stereo not drawn)	HMGR II inh 11
COc1ccc2cc(C3NC(=O)c4ccccc4N3)c(Cl)nc2c1 (stereo not drawn)	HMGR II inh 19
O=C(Nc1ccc2[nH]c(=O)[nH]c2c1)C(F)(F)F	none
Cc1nc(NC(=O)c2ccccc2)sc1-c1csc(Nc2ccc(C(=O)O)cc2)n1	14-3-3 Bad PPI 75 (no result: HMGR II inh)
COC(=O)c1ccc(C(=O)OC)c(NC(=O)N2c3ccccc3Sc3ccccc32)c1	none
Cc1nc(N)nc(N)c1CCCc1ccc(Cl)c(Cl)c1	dFosB act 26.7 (no result: HMGR II inh, p47phox inh, 14-3-3 Bad PPI)
CN(C)CCCNc1cc(C(C)(C)C)nc2c(-c3ccc(Cl)cc3)cnn12	p47phox inh 65, 14-3-3 Bad PPI 79 (no result: HMGR II inh)
Cc1cc(NC2CCCCC2)n2c(n1)nc1ccccc12	none
COc1ccc(-c2sc3cc4c(cc3c2C#CC2(N)CCCCC2)OCO4)cc1	dFosB act 67 (no result: HMGR II inh, p47phox inh, 14-3-3 Bad PPI)
C#CCOCCOCCOCCNc1nc(N2CCN(C(=O)CCCCCCCCCCNC(=O)[C@@H]([C@H](C)O)n3cc(C)nn3)CC2)nc(N2CCN(C(=O)CCCCCCCCCCNC(=O)[C@@H]([C@H](C)O)n3cc(C)nn3)CC2)n1	none (no result: HMGR II inh, p47phox inh, 14-3-3 Bad PPI)
CCN(CC)C(=O)c1ccccc1NC(=O)c1ccccc1C	none

Source: PubChem BioAssay
